# Records with an inconclusive call do not appear. Entries that show only a call come without a potency. The source made the active and inactive calls. Calls come from the whole dose curve; as a rule, active = well fitted inhibition curve with a large enough effect; inconclusive = small, poorly fitted or top-dose-only effect; inactive = flat fitted curve, though single readings scatter.
# Tests used:
# Test in all cases: qHTS profiling for inhibitors of Plasmodium falciparum proliferation (AID 504749); note: nearly all actives have a fitted effect of over 60% in size
# Settings in all cases: P. falciparum in erythrocytes, SYBR Green DNA, 72 h; series mostly up to 28.7 µM
# DIV14 = test system: DIV14
# How it was run: (§1)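 Three-day growth assay of blood-stage parasites in erythrocytes (0.3% parasitemia, 2.5% hematocrit) at 37 C, 5% CO2, quantified by SYBR Green DNA staining after overnight detergent lysis.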
# DIV30 = test system: DIV30
# How it was run: as §1
# Dd2 = test system: Dd2
# How it was run: as §1
# ECU = test system: ECU
# How it was run: as §1
# FAB9 = test system: FAB9
# How it was run: as §1
# GB4 = test system: GB4
# How it was run: as §1
# HB3 = test system: HB3
# How it was run: as §1
# ICS = test system: ICS
# How it was run: as §1
# JCK = test system: JCK
# How it was run: as §1
# N140 = test system: N140
# How it was run: as §1
# P93_24 = test system: P93_24
# How it was run: as §1
# P94_40 = test system: P94_40
# How it was run: as §1
# PC15 = test system: PC15
# How it was run: as §1
# PC26 = test system: PC26
# How it was run: as §1
# PC49 = test system: PC49
# How it was run: as §1
# SC27B = test system: SC27B
# How it was run: as §1
# TAB109 = test system: TAB109
# How it was run: as §1
# TAB113 = test system: TAB113
# How it was run: as §1
# PAD = test system: PAD
# How it was run: as §1
# DIV17 = test system: DIV17
# How it was run: as §1
# Potency is the fitted concentration of half-maximal effect.
SMILES,Potency (DIV14),Potency (DIV30),Potency (Dd2),Potency (ECU),Potency (FAB9),Potency (GB4),Potency (HB3),Potency (ICS),Potency (JCK),Potency (N140),Potency (P93_24),Potency (P94_40),Potency (PC15),Potency (PC26),Potency (PC49),Potency (SC27B),Potency (TAB109),Potency (TAB113),Potency (PAD),Potency (DIV17)
O=C1NCN(c2ccccc2)C12CCN(CC1COc3ccccc3O1)CC2 (configuration not stated),inactive,inactive,inactive,inactive,inactive,inactive,inactive,8.91 µM (active),inactive,inactive,inactive,inactive,inactive,inactive,inactive,inactive,inactive,inactive,–,–
C#CCOC(C(=O)OCCN(C)C)(c1ccccc1)c1ccccc1,inactive,inactive,–,–,inactive,inactive,inactive,–,inactive,inactive,–,inactive,inactive,inactive,inactive,inactive,–,inactive,inactive,–
CC(C)=CC1C(C(=O)OCc2cccc(Oc3ccccc3)c2)C1(C)C (configuration not stated),inactive,–,–,inactive,inactive,inactive,inactive,–,inactive,inactive,inactive,inactive,inactive,inactive,inactive,inactive,inactive,inactive,inactive,inactive
Clc1cccc(N2CCNCC2)c1,–,inactive,–,inactive,inactive,–,inactive,inactive,inactive,inactive,inactive,inactive,inactive,inactive,inactive,inactive,–,inactive,inactive,–
O=C(O)c1ccc2[nH]cc(CCCCN3CC=C(c4ccccc4)CC3)c2c1,–,inactive,inactive,inactive,inactive,inactive,inactive,inactive,inactive,inactive,inactive,inactive,inactive,inactive,inactive,inactive,inactive,inactive,inactive,inactive
Cc1ccc(S(=O)(=O)N[C@@H](CCCCN)C(=O)CCl)cc1,–,inactive,–,–,inactive,–,–,12.6 µM (active),–,–,10 µM (active),11.2 µM (active),inactive,inactive,–,–,11.2 µM (active),–,12.6 µM (active),–
N[C@@H](Cc1ccc(N(CCCl)CCCl)cc1)C(=O)O,10.7 µM (active),inactive,12.6 µM (active),–,inactive,15.1 µM (active),–,–,inactive,–,–,–,–,inactive,inactive,–,–,–,–,15.1 µM (active)
Cc1cccc(C)c1NC1=NCCCS1,–,–,12.6 µM (active),inactive,inactive,8.49 µM (active),inactive,12.6 µM (active),inactive,–,–,–,inactive,–,–,inactive,–,inactive,–,–
CCN(C(C)=O)c1cccc(-c2ccnc3c(C#N)cnn23)c1,–,inactive,inactive,inactive,inactive,inactive,inactive,inactive,inactive,inactive,inactive,inactive,inactive,inactive,inactive,inactive,inactive,inactive,inactive,inactive
CC(CCc1ccccc1)NC(C)C(O)c1ccc(O)cc1 (configuration not stated),9.53 µM (active),–,11.2 µM (active),inactive,inactive,–,inactive,inactive,inactive,–,–,–,–,–,inactive,inactive,–,inactive,inactive,–
C[C@]12C/C(=C/O)C(=O)C[C@@H]1CC[C@@H]1[C@@H]2CC[C@@]2(C)[C@H]1CC[C@]2(C)O,–,inactive,inactive,inactive,inactive,inactive,inactive,–,inactive,inactive,inactive,inactive,inactive,inactive,inactive,inactive,inactive,inactive,–,–
c1ccc(C2CC2)c(OCC2=NCCN2)c1,–,inactive,–,inactive,inactive,–,inactive,inactive,inactive,inactive,inactive,inactive,inactive,inactive,inactive,inactive,inactive,inactive,inactive,–
NCC(O)c1ccc(O)cc1 (configuration not stated),–,inactive,inactive,inactive,inactive,inactive,inactive,inactive,inactive,inactive,inactive,inactive,inactive,inactive,inactive,inactive,inactive,inactive,inactive,inactive

# Reference: PubChem BioAssay (NCATS)
